Molecules are shown by their SMILES. The source made the active and inactive calls. Unless noted, how the calls were made is not given here.

Experiment [1] deals with Wnt5a (protein binding on small-molecule microarray). Nature of the experiment: small molecules binding Wnt5a protein – biophysical, small-molecule microarray, 635/667 nm fluorescence, primary screen (AID 1142).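 Further: fluorescence read at 667 nm with signal to noise per printed feature.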 The note with it: 635 nm fluorescence, higher = more signal.
The nature of experiment [2]: ATP-based viability of Huh7 replicon cells – cell-based, CellTiter-Glo luminescence, basal, 48 h, cytotoxicity control for HCV replication inhibitor project, primary screen (AID 1143).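 Further: Huh7 hepatoma cells carrying a hepatitis C replication reporter with no stimulus; test concentration not given here.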 The note with it: higher = more signal, called active from +8 up or from −8 down.
A short description of experiment [3]: Pseudomonas biofilm growth suppression – PAO1 strain, BacTiter-Glo luminescence, LB-PBS, primary screen (AID 1144). The note with it: P. aeruginosa PAO1 biofilm, 12 h, higher = more signal.
Experiment [4] is described as follows: basal CRE-LacZ reporter activity in PC12 – cell-based, unstimulated, primary screen (AID 1145). The note with it: no forskolin, luminescence, 4.5 h, higher = more signal, called active from +8 up or from −8 down.
Experiment [5] in a line: forskolin-driven CRE-LacZ activity in PC12 – cell-based, CRE-LacZ reporter, forskolin-stimulated, primary screen (AID 1146).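 Further: PC12 cells with 6xCRE LacZ reporter stimulated by forskolin 10 µM; beta-galactosidase reporter signal reflecting CREB driven transcription.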 Particulars: luminescence, 4.5 h, higher = more signal, called active from +8 up or from −8 down.
Experiment [6] has as its target Streptavidin (Streptomyces avidinii) (UniProt P22629). Nature of the experiment: compounds binding control protein streptavidin – biophysical, small-molecule microarray, 635/667 nm fluorescence, artefact control for SMM compound annotation, primary screen (AID 1147).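 Further: signal reflects streptavidin binding to arrayed compounds as a control protein.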 The note with it: higher = more signal.
Experiment [7] is described as follows: probe aInhba binding on compound microarray – biochemical, small-molecule microarray, 635/667 nm fluorescence, primary screen (AID 1148).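 Further: score merges 667nm spot fluorescence with signal-to-noise for antibody binding to printed compounds.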 The note with it: higher = more signal.
Experiment [8] concerns the target Torsin-1A (Homo sapiens) (UniProt O14656). Nature of the experiment: TOR1A wild-type binding on microarray – cell lysate, small-molecule microarray, lysate, 635/667 nm, primary screen (AID 1149). Particulars: COS7 hTOR1A-WT lysate, 635 nm fluorescence, higher = more signal.
Experiment [9] has the same target. Put plainly: torsin A mutant lysate binding on microarrays – cell lysate, small-molecule microarray, COS7 lysate, 635/667 nm fluorescence, primary screen (AID 1150).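 Further: score pools 667 nm emission and signal to noise measuring lysate protein binding.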 Particulars: COS7 hTOR1A mutant lysate, 635 nm fluorescence, higher = more signal.
In experiment [10] the test system is Sonic hedgehog protein (Shh). Put plainly: Sonic hedgehog microarray binding compounds – biochemical, small-molecule microarray, 635/667 nm fluorescence, primary screen (AID 1151).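 Further: Shh protein binding to compounds spotted on small-molecule microarray slides; score combines spot fluorescence intensity with signal-to-noise across triplicate slides.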 Particulars: 635 nm fluorescence, higher = more signal.
Experiment [11] in a line: optical density shifts of acrAB sulA E. coli – strain DRC41, OD650, 48 h, E. coli filamentation inducer project, primary screen (AID 1152).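 Further: E. coli MC1000 strain DRC41 lacking acrAB efflux pump and sulA.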 The note with it: higher = more signal, called active from +8 up or from −8 down.
Experiment [12] is described as follows: probe aLefty1 binding on compound microarray – biochemical, small-molecule microarray, 635/667 nm fluorescence, primary screen (AID 1153).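 Further: score merges spot fluorescence with signal-to-noise ratio from the scanned slide images.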 Particulars: higher = more signal.
Experiment [13] is described as follows: plasmodial surface anion channel blockers, osmotic lysis – cell-based, P. falciparum Indochina, OD700, 1 h, primary screen (AID 1154). The note with it: P. falciparum Indochina infected RBC osmotic lysis, higher = more signal, called active from +8 up or from −8 down.
Experiment [14] is described as follows: plasmodial surface anion channel blockers, osmotic lysis – cell-based, P. falciparum Indochina, OD700, 2 h, primary screen (AID 1155).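 Further: lysis reports solute entry through the parasite surface anion channel PSAC.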 Particulars: P. falciparum Indochina infected erythrocytes, higher = more signal, called active from +8 up or from −8 down.
A short description of experiment [15]: changes in parasitized red cell lysis, either direction – P. falciparum Indochina, OD700, 3 h, PSAC antagonist project, primary screen (AID 1156). Particulars: P. falciparum-infected erythrocytes, osmotic lysis, higher = more signal, called active from +8 up or from −8 down.
Experiment [16] can be described thus: plasmodial surface anion channel blockers, osmotic lysis – cell-based, P. falciparum Indochina, OD700, 18 h, primary screen (AID 1157). Particulars: P. falciparum Indochina infected erythrocytes, osmotic lysis OD700, 18 h; higher = more signal, called active from +8 up or from −8 down.
A short description of experiment [17]: S6 kinase pathway phospho-S6 level changes – cell-based, A549, cytoblot, luminescence, serum-stimulated, primary screen (AID 1158).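 Further: serum-stimulated A549 lung adenocarcinoma cells; signal is phosphorylated S6 detected by cytoblot immunostaining with HRP secondary.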 Particulars: 5 h, higher = more signal.
The target of experiment [18] is NADPH oxidase 2 (Homo sapiens) (UniProt P04839). Put plainly: compounds shifting NOX2 Amplex Red fluorescence – cell-based, HEK293-NOX2, PMA-stimulated, NOX inhibitor project, primary screen (AID 1159). Further: test concentration not given here. Particulars: 45 min, higher = more signal, called active from +8 up or from −8 down.
For experiment [19], the target named is NADPH oxidase 4 (Homo sapiens) (UniProt Q9NPH5). Nature of the experiment: compounds shifting NOX4 Amplex Red fluorescence – cell-based, HEK293-NOX4, tetracycline-induced, NOX inhibitor project, primary screen (AID 1160). Particulars: HEK293-NOX4, Amplex Red H2O2 fluorescence, 45 min; higher = more signal, called active from +8 up or from −8 down.
Experiment [20] has as its target NADPH oxidase 5 (Homo sapiens) (UniProt Q96PH1). Nature of the experiment: compounds shifting NOX5 Amplex Red fluorescence – cell-based, HEK293-NOX5, NOX inhibitor project, primary screen (AID 1161). Particulars: HEK293-NOX5, ionomycin, 45 min, higher = more signal.

NADPH oxidase 4 (Homo sapiens), sequence (Q9NPH5 whole entry, looked up): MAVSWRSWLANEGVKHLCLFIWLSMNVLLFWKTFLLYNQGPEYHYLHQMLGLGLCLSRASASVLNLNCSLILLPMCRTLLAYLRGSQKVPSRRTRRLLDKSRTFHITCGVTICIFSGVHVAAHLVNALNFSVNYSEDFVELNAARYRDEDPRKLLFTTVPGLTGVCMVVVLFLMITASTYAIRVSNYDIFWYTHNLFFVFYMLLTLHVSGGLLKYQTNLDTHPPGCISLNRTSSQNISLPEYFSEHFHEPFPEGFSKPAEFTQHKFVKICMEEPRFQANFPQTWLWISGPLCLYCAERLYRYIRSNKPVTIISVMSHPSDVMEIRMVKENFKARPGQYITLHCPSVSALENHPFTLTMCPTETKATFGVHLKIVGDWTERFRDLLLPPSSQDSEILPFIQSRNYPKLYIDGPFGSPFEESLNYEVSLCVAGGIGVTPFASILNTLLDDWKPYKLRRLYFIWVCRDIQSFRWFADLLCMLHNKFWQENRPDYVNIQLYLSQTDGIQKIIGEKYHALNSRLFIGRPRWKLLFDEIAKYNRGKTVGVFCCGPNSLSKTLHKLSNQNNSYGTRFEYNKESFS
NADPH oxidase 2 (Homo sapiens), sequence (P04839 whole entry, looked up): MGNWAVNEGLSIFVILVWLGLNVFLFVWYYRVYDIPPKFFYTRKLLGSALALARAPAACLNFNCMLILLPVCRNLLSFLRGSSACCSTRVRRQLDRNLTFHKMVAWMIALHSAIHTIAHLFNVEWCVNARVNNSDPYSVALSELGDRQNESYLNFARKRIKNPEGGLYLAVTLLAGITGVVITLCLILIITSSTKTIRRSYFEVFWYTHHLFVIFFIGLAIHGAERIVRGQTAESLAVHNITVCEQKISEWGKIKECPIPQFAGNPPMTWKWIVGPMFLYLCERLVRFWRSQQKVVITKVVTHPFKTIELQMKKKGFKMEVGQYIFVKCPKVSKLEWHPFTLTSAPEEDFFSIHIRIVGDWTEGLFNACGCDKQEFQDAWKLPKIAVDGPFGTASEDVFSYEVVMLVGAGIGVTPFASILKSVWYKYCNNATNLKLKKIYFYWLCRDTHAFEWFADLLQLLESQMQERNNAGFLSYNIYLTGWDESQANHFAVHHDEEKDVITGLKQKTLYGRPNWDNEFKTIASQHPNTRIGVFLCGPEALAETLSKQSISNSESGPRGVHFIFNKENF
Streptavidin (Streptomyces avidinii), sequence (P22629 whole entry, looked up): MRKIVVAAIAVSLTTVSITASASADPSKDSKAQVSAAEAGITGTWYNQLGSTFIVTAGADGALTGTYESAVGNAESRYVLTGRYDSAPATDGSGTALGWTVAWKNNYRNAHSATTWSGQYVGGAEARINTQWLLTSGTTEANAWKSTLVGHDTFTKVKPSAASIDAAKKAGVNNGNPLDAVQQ
Torsin-1A (Homo sapiens), sequence (O14656 whole entry, looked up): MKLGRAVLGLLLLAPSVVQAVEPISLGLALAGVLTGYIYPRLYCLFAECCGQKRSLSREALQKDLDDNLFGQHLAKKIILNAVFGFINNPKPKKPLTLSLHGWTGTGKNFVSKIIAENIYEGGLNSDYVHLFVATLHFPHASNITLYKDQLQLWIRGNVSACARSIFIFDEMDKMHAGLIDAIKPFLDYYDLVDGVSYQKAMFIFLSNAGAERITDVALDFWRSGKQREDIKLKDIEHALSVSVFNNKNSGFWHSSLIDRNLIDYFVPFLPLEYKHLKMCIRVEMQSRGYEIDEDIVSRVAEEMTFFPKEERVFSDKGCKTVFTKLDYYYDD
NADPH oxidase 5 (Homo sapiens), sequence (Q96PH1 whole entry, looked up): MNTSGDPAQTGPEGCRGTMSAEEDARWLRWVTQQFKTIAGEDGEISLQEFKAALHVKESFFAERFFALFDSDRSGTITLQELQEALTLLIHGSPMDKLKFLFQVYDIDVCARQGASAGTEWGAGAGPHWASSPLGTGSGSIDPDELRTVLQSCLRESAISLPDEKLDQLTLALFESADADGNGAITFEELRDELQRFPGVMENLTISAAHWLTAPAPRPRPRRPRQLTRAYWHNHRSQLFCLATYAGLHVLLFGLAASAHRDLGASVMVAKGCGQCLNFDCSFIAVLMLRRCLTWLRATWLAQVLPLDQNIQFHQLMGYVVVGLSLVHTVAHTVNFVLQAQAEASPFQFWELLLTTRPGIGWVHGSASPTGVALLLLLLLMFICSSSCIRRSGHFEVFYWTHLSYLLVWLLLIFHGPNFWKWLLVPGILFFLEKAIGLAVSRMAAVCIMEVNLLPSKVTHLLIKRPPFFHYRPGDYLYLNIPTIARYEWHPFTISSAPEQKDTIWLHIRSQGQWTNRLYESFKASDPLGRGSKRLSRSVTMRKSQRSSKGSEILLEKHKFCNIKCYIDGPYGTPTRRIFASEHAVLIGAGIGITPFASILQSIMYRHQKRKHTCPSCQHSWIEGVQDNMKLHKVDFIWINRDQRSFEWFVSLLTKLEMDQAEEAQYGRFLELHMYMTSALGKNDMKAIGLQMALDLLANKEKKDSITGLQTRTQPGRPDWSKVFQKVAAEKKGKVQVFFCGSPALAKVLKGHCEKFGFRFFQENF

As to `CC(C)NC(=O)[C@@]1(Cc2ccccc2I)c2ccccc2C(=O)N(Cc2ccccc2C(F)(F)F)[C@H]1c1ccc(CO)cc1`, the composite z-score was 0.0851 in experiment [1]; -0.503 in experiment [6]; 0.225 in experiment [7]; -0.158 with Torsin-1A (Homo sapiens) [8]; 0.644 with Torsin-1A (Homo sapiens) [9]; 0.66 in [10]. Moreover, the composite z-score in experiment [12] worked out at 0.243. Also, the z-score in [2] was -1.7 (inactive); in experiment [3], 0.358 (inactive); in experiment [4], 0.856 (inactive); in experiment [5], -0.151 (inactive); in experiment [11], 0.267 (inactive); in experiment [13], 5.93 (inactive). The z-score in experiment [14] was 1.82 (inactive); in [15] it was 0.602 (inactive); in experiment [16], 1.19 (inactive); in experiment [17], -0.171; in experiment [18], 1.12 (inactive); in experiment [19] it was -0.213 (inactive). For the same compound, in experiment [20], the z-score was 2.3.
Take `COc1ccc(CCNC(=O)[C@@H]2c3ccccc3C(=O)N(Cc3ccccc3)[C@H]2c2ccc(CO)cc2)cc1`: the composite z-score was -0.039 in [1]; 0.0585 in experiment [6]; -0.0195 in experiment [7]; -0.447 with Torsin-1A (Homo sapiens) [8]; 0.954 with Torsin-1A (Homo sapiens) [9]; 0.832 in experiment [10]. The same compound registered a composite z-score in experiment [12] of 0.436. The z-score in [2] was -2.05 (inactive); in experiment [3], -1.57 (inactive); in [4] it was 0.971 (inactive); in [5], -1.15 (inactive); in experiment [11], 1.81 (inactive); in experiment [13], 3.59 (inactive). Further, the z-score in experiment [14] is -0.275 (inactive); in [15], 0.504 (inactive); in experiment [16], -0.508 (inactive); in [17], 1.89; in experiment [18], -6.18 (inactive); in [19], -0.909 (inactive). In [20], the z-score was -4.52.
Turning to `CC(C)C[C@H]1NC(=O)[C@H](C)NC(=O)[C@@]23C(=O)N[C@@H](Cc4ccccc4)C2[C@H](C)[C@@]2(C)O[C@H]2C3/C=C/C/C=C\CNC1=O` (stereo not given in full), the composite z-score in experiment [1] was -0.0392; in experiment [6] it was -0.442; in experiment [7], -0.176; in the experiment with Torsin-1A (Homo sapiens) [8], -1.09; with Torsin-1A (Homo sapiens) [9] it was 0.0821; in [10], 0.366. The compound further came in with a composite z-score in [12] of -0.774. The z-score in experiment [2] was 0.288 (inactive); in experiment [3] it was 0.325 (inactive); in [4], 2.03 (inactive); in experiment [5] it was -0.0505 (inactive); in [11], -1.07 (inactive); in experiment [13] it was 2.71 (inactive). Further, the z-score is -0.169 (inactive) in [14]; 0.137 (inactive) in experiment [15]; 0.11 (inactive) in experiment [16]; 0.0246 in experiment [17]; -0.232 (inactive) in experiment [18]; 0.83 (inactive) in experiment [19]. The z-score in [20] is -0.234.
Turning to `COC(=O)[C@@]1(Cc2ccc(F)cc2)[C@H]2c3cc(C(=O)N(C)C)n(Cc4ccc(C)c(F)c4F)c3C[C@H]2CN1C(=O)c1ccccc1`, the composite z-score in experiment [1] was 0.152; in [6], 0.993; in experiment [7], 0.651; in the experiment with Torsin-1A (Homo sapiens) [8] it was 0.123; with Torsin-1A (Homo sapiens) [9], 0.432; in [10], -0.553. The composite z-score in experiment [12] was 0.159. Moreover, the z-score was -1.47 (inactive) in [2]; 0.563 (inactive) in experiment [3]; 0.0041 (inactive) in experiment [4]; 0.204 (inactive) in experiment [5]; -0.165 (inactive) in experiment [11]; 5.08 (inactive) in experiment [13]. Besides, the z-score in experiment [14] is 1.21 (inactive); in experiment [15], 0.306 (inactive); in experiment [16], 0.813 (inactive); in experiment [17], 0.101; in experiment [18] it was 0.561 (inactive); in [19], -0.0461 (inactive). The z-score in [20] was found to be 0.169.
As for `CCOC(=O)C1=CC[C@@H](c2ccc(N(CC)CC)cc2)N(S(=O)(=O)c2ccc(C)cc2)[C@H]1c1ccc([N+](=O)[O-])cc1`, the composite z-score in experiment [1] was -0.383; in experiment [6], 1.08; in [7] it was -0.0332; in the experiment with Torsin-1A (Homo sapiens) [8] it was -1; with Torsin-1A (Homo sapiens) [9], -0.101; in [10], -0.438. For the same compound, in experiment [12], the composite z-score came to 0.437. Besides, the z-score in [2] is -3.45 (inactive); in experiment [3], 0.858 (inactive); in experiment [4], -0.583 (inactive); in experiment [5], 0.619 (inactive); in [11], -1.24 (inactive); in [13] it was 1.66 (inactive). Also, the z-score in experiment [14] is 0.86 (inactive); in [15], 0.723 (inactive); in [16] it was 0.779 (inactive); in experiment [17], -0.779; in [18] it was 0.599 (inactive); in experiment [19], -1.37 (inactive). Further, in experiment [20], the z-score is -0.131.
